Screening results: PubChem BioAssay, National Center for Advancing Translational Sciences (NCATS)
The list is not random: actives were taken first. Their share in the collection is about 2.1%.
D2 antag: antagonists of human D2 dopamine receptor; HEK293 TREx D2 cells, calcium flux, dopamine EC80; inhibition, % at 10 µM; 2% of 340,000 active; AID 485344; in the data active = inhibition above about 30%; inactive = below that, where a call was filed; also: 0% is about no effect
Target sequence (P14416 whole entry, looked up): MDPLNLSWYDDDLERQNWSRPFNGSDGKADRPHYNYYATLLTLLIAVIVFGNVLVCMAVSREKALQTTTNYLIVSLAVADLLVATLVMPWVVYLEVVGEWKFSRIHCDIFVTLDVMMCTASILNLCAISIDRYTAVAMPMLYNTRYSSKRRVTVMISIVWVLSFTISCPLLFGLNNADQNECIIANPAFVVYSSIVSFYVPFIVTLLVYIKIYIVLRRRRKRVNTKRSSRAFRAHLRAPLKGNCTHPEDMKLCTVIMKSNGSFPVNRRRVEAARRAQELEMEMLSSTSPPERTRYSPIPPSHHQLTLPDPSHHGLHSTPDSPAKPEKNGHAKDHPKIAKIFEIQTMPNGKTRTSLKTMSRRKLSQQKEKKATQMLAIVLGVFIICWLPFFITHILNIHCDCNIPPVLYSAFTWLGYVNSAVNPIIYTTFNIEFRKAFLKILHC
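Measurement of antagonist activity uses fluorescent calcium dye in inducible HEK293 T-REx D2 cells: 10 s baseline, compound addition with 180 s read, EC80 dopamine addition with a further 180 s read.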
D2 ag-1: agonists of human D2 dopamine receptor (beta-arrestin); P14416; DiscoveRx PathHunter D2 beta-arrestin, luminescence, 90 min; 100% = 57 uM dopamine signal; activation, % (test concentration not listed); 0.084% of 360,000 active; in the data active = activation above about 40%; inconclusive = between about 15% and that limit
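Agonist mode: compounds alone added to overnight-plated D2 PathHunter cells for 90 min at 37 C, with 57 uM final dopamine (EC100) defining full response. Beta-arrestin recruitment detected by chemiluminescent reagent, read after 1 h at ambient temperature.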
LDHA block: blocks human lactate dehydrogenase A. 0.15% of 480,000 active. purified LDHA, NADH/diaphorase-resazurin fluorescence; active compounds read low. activity change, % (values are at about 110 or 230 µM); in the data active = activity change below about -30%; inconclusive = mostly about -25% to -30%;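 also: plate controls were DMSO wells for no effect and wells without enzyme for full effect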
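Remaining NADH was detected by diaphorase (0.133 mg/mL) converting 37 µM resazurin to fluorescent resorufin, read at 0 and 20 minutes. The preceding 5-minute room-temperature reaction used 2 nM LDHA, 0.2 mM sodium pyruvate and 0.06 mM NADH at pH 7.4.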
D2 PAM-1: positive allosteric modulators of human D2 dopamine receptor; AID 485347; potentiation, % at 10 µM; HEK293 T-REx D2, calcium flux, EC20 dopamine potentiation; P14416; 0.34% of 340,000 active;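 active = potentiation over 3 SD above the plate norm, cut at about 30% in these data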; also: 0% is about no effect
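Using a no-wash calcium dye in inducible, force-coupled HEK293 Trex cells expressing D2, we tracked fluorescence each second for 180 s after compound, then for 180 s after EC20 dopamine to detect augmented signalling.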
D2 ag-2: agonists of human D2 dopamine receptor | HEK293 T-REx D2 cells, calcium flux agonist mode | 0.53% of 340,000 active | P14416 | activation, % at 2 µM;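 active = activation over 3 SD above normal in the single-dose calcium agonist read, cut at about 30% in these data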; also: 0% is about no effect
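Agonism is scored from calcium flux in a force-coupled, inducible HEK293 cell line expressing D2, read kinetically for 180 s after compound addition against dopamine controls.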
D2 PAM-2: potentiates the human D2 dopamine receptor allosterically. potentiation, % (concentration not given with the values). DiscoveRx D2 beta-arrestin cells, luminescence, 90 min; 100% = 57 uM dopamine signal. AID 624464. 0.23% of 360,000 active; in the data active = potentiation above about 50%; inconclusive = mostly about 30% to 49%
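D2 cells co-treated with compound plus 50 nM dopamine (EC20) for 90 min at 37 deg C to detect potentiation. Beta-arrestin recruitment was read as enzyme-fragment luminescence after 1 h at ambient temperature. Full response was set by 57 uM dopamine.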
The depositor's hits bear a star; ? = inconclusive; . = not tested or not shown.

SMILES	D2 antag	D2 ag-1	LDHA block	D2 PAM-1	D2 ag-2	D2 PAM-2
COc1ccc(S(=O)(=O)NCC2CCC(C(=O)NCC(=O)N3CCc4ccccc4C3)CC2)cc1 (stereo not given)	.	.	-2	.	.	.
COCCN1Cc2cccc(C(=O)Nc3ccc(C)cc3)c2C1=O	41*	2	-8	4	1	0
CN1CCc2c(sc3c2C(=O)NC(c2ccc4c(c2)OCO4)N3)C1 (stereo not given)	32*	-2	-2	-21	0	-26
Cc1cc(Nc2ccc(Cl)cc2)n2nnnc2n1	18	2	-7	-10	-1	7
OC1(c2ccccc2)CCN(Cc2ccccc2)C2CCCCC21 (stereo not given)	38*	-6	-7	-27	2	-37
CC(C)Sc1n[nH]c2nc3c(c(=O)n12)C1(CCCC1)Cc1ccccc1-3	55*	.	.	-5	0	.
O=C(CN1CCN(c2ccc(O)cc2)CC1)Nc1ccc2c(c1)OCCO2	-10	?	6	-9	36*	-10
O=C(O)c1ccc(-c2ccc(CO)o2)cc1	.	.	-3	.	.	.
O=C(/C=C/c1ccc(O)cc1)c1ccsc1	.	.	11	.	.	.
O=c1c2ccccc2nc(-c2ccoc2)n1CCc1ccccc1	2	-3	-3	62*	0	0
Cc1ccc2[nH]c3nc(N/N=C/c4cccc(O)c4)nnc3c2c1	37*	-1	-15	-11	0	-2
COc1cc(NC(=O)CC2SCCNC2=O)cc(OC)c1OC (stereo not given)	.	.	-10	.	.	.
CCOC(=O)C1CCCN(Cc2nc(Cc3cccc(F)c3)no2)C1 (stereo not given)	-23	-2	-15	-4	2	-13
CCN1CCN(c2ccc(S(=O)(=O)N3CCCCC3)cc2NC(=O)C(C)Oc2ccc(F)cc2)CC1 (stereo not given)	-11	-5	-12	-23	-1	-34
Oc1ccc2ccccc2c1C=NC12CN3CCN(CN(C3)C1)C2	.	11	41	.	.	102*
COc1ccc(/C=C2/SC(=S)N(Cc3ccccc3)C2=O)cc1O	-6	-7	-1	17	-1	-12
CCCCCOC(=O)c1c(C)oc2c1cc(NS(=O)(=O)c1cccs1)c1ccccc12	.	.	15	.	.	.
Cc1noc(C)c1COc1ccc(CC(=O)Nc2ncccc2O)cc1	.	.	12	.	.	.
Cc1cccc(/C=C/c2ccc3ccccc3n2)c1	.	.	4	.	.	.
Cn1ncc2c(N3CCN(c4ccccc4)CC3)nc(N3CCOCC3)nc21	.	.	2	.	.	.
Clc1cccc(-c2ccc(CNCCCN3CCOCC3)o2)c1	92*	-3	-8	-21	-1	-20
CC1CCN(CCCn2c(=S)[nH]c3ccccc3c2=O)CC1	22	-3	-6	-18	0	-42
CN1CCC(=O)N(CCSc2ccc(Br)cc2)CC1	53*	-3	0	3	-1	-13
CCc1nc2ncc(C#N)c(N)n2n1	.	.	6	.	.	.
COc1cc(C(O)CO)ccc1O (stereo not given)	15	-3	-1	-5	-1	-1
SMILES	D2 antag	D2 ag-1	LDHA block	D2 PAM-1	D2 ag-2	D2 PAM-2
COc1ccc(CN2CCN(c3ccccc3OC)CC2)cc1OC	66*	-4	-21	-33	1	-3
Cc1ccc(S(=O)(=O)N(C)C)cc1NC(=O)CSc1ccc2c(c1)OCCO2	36*	2	-1	-2	0	-22
COc1ccc(CCNC(=O)CSc2ccc3ccccc3c2)cc1OC	10	-5	2	15	-1	-17
COC(=O)C1=C(O)/C(=C\c2cc(C)n(-c3ccccc3C)c2C)N=C1C	32*	0	-3	13	0	-23
CCC(=O)NC1CC2CCCC(C1)N2Cc1ccc(C)cc1 (stereo not given)	93*	-3	-5	-30	0	-78
O=C(N/N=C/c1ccc(OC(F)F)cc1)c1ccc(Br)cc1	31*	0	-4	-20	-1	-31
O=C(Cn1c(SCC(=O)Nc2ccc(F)cc2)nc2ccccc21)NCc1ccccc1Cl	.	.	-32*	4	1	.
C=CCc1cccc2cc(C(=O)NCCc3c(C)[nH]c4c(C)cccc34)c(=O)oc12	.	.	1	-4	0	.
Cc1nc(N2CCC(C)CC2)c2nnn(Cc3ccccc3)c2n1	-24	-1	-2	34*	0	-34
CCS(=O)(=O)N1CCCC(C(=O)NC2CCCCC2C)C1 (stereo not given)	9	-2	-10	-5	0	-4
COC(=O)C1=C(O)/C(=C\c2cc(C)n(-c3ccccc3F)c2C)N=C1C	3	2	0	.	-1	-6
Oc1cccc(/C=C/c2nc3ccccc3s2)c1	.	.	10	.	.	.
O=C(CN1CCN(c2ccccn2)CC1)Nc1nc2ccccc2s1	-8	6	0	10	0	6
O=C(CCC1CCCCC1)Nc1nccs1	43*	0	-4	-5	0	-14
CC(=O)c1cccc(N(CC(=O)Nc2ccccc2F)S(C)(=O)=O)c1	46*	-2	-4	-12	0	1
CCOc1ccc(CN2CCN(c3ncnc4sccc34)CC2)cc1	.	.	-5	.	.	.
CCCOc1ccc(C(=O)NNC(=S)NC(=O)CC)cc1	72*	-6	10	-11	0	-18
COc1ccc(Cn2c(C)c(CNCc3cc(OC)c(OC)c(OC)c3)c(C(=O)O)c2C)cc1	.	.	-5	.	.	.
COc1ccc(-c2cc(C(=O)O)c3c(C(C)C)noc3n2)cc1OC	.	.	9	.	.	.
CN(C(=O)Cc1cccs1)C1(C(=O)NC2CCCCC2)CCCCC1	.	.	3	.	.	.
O=C(CCNC(=O)c1ccc(Br)cc1)Nc1cccc(S(=O)(=O)N2CCCC2)c1	38*	-4	-7	-1	-1	-26
COc1cc(C(=O)NC(=S)Nc2ccccc2N2CCCC2)cc(OC)c1OC	43*	-4	0	7	-1	-23
CC(O)(CS(=O)(=O)c1ccc(Br)cc1)c1ccccc1 (stereo not given)	31*	7	-4	-8	0	4
Nn1c(SC/C=C/c2ccccc2)nnc1-c1ccncc1	38*	-5	-12	18	0	-13
Cc1ccc(Cl)cc1OCc1n[nH]c(=S)n1C	.	.	-2	.	.	.
Nc1nc(SCC(=O)Nc2cc(C(F)(F)F)ccc2N2CCOCC2)n[nH]1	-11	-1	-4	7	3	4
